Bioassay records (PubChem BioAssay)
MARV entry inh: qHTS for inhibitors of binding or entry into cells for Marburg Virus; 300,000 compounds, 1.8% hits; Potency, µM (highest dose often 37.8 µM), without a hit: at the highest dose activity change, negative = inhibition, most hits filed as inhibitors; Marburg virus pseudotyped entry inhibition, cell reporter; AID 540276, 2011; calls by dose curve; tested in HEK293 cells; also: potency is read from the fitted curve at half-maximal effect
Vaccinia Venus: qHTS for Stage-Specific Inhibitors of Vaccinia Orthopoxvirus: Venus Reporter Primary qHTS; 330,000 compounds, 0.46% hits; Potency, µM (top dose mostly 36.5 µM), without a hit: at the top dose activity change, negative = inhibition, hits mostly inhibitors; Vaccinia virus Venus reporter expression, fluorescence; AID 720580, 2013; calls by dose curve; tested in A549 cells; also: potency is read from the fitted curve at half-maximal effect; nearly all actives have a fitted effect of over 30% in size
FMDV antiviral: High Throughput Screening for Foot and Mouth Disease Virus Antivirals; FMDV antiviral cell-based qHTS; 410,000 compounds, 1.2% hits; Potency, µM (doses to about 57.9 µM), for the others: at the highest dose activity change, negative = inhibition, most hits filed as inhibitors; calls by dose curve; tested in HEK293T cells; also: read-out not given here; potency is read from the fitted curve at half-maximal effect; nearly all actives have a fitted effect of over 45% in size
LASV entry inh: qHTS for Inhibitors of binding or entry into cells for Lassa Virus; Lassa virus pseudotype entry inhibition, cell reporter; Potency, µM (top dose mostly 37.9 µM), without a hit: at the top dose activity change, negative = inhibition, actives largely listed as inhibitors; 300,000 compounds, 1.2% hits; AID 540256, 2011; calls by dose curve; tested in HEK293 cells; also: potency is read from the fitted curve at half-maximal effect; nearly all actives have a fitted effect of over 50% in size
HCMV inh: qHTS Assay for inhibitors of the human cytomegalovirus (HCMV). HFF cells, HCMV-luciferase reporter, 72 h; hits give low values. activity change, negative = inhibition, % at 57.5 µM. 410,000 compounds, 4.5% hits; in the data active = activity change below about -60%; inconclusive = no clear call, values can overlap the other calls; inactive = above about -39%
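Screen run at 2 compound doses on HFFs infected with reporter HCMV, MOI 1 PFU/cell. Luciferase activity from cell lysates at 72 h post infection gave inhibition relative to buffer-only and Salinomycin wells.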
Vaccinia mCherry: qHTS for Stage-Specific Inhibitors of Vaccinia Orthopoxvirus: mCherry Reporter Primary qHTS; Potency, µM (doses to about 36.5 µM), for inactives: at the highest dose activity change, negative = inhibition, hits mostly inhibitors; 310,000 compounds, 0.63% hits; Vaccinia virus mCherry reporter infection, fluorescence; AID 720579, 2013; calls by dose curve; tested in A549 cells; also: potency is read from the fitted curve at half-maximal effect; nearly all actives have a fitted effect of over 35% in size
* marks the source's active call; other numbers are inactive results; i = inactive; ? = inconclusive; nt = not tested or not shown; ! = a repeat was not active; [ ] = remark or other dose. Hits are enriched below; roughly 6.5% of the tested compounds scored in any of these assays. % is scaled to controls: 0 for no effect and ±100 for the full control effect.

SMILES	MARV entry inh	Vaccinia Venus	FMDV antiviral	LASV entry inh	HCMV inh	Vaccinia mCherry
Cc1ccc(-n2c(=O)c3c(c4cc(C)ccc4n3C)n(CC(=O)NCCC3=CCCCC3)c2=O)cc1	nt	2.4%	-14.1%	16.0%[46.1 µM]	27.4	-10.7%
C=CCOc1cccc(C(=O)/C=C2/C(=O)Nc3ccccc32)c1	nt	nt	28.2µM*	nt	-5.6	nt
O=c1c2cc(NC(=S)NCCCN3CCC(Cc4ccccc4)CC3)ccc2nc2n1CCCCC2	7.08µM*	?	-20.8%	?	-96.2*	-20.9%
NC(=O)Nc1cccc2ccccc12	10.5%	3.8%	-8.6%	11.3%	-13.9	-9.9%
CN(CC(=O)NC1CCCc2ccccc21)S(=O)(=O)c1cccs1 (stereo unspecified)	?	-16.4%	-9.7%	8.0%	-73.8*	-11.9%
O=c1c2cc(NC(=S)NC3CCCCC3)ccc2nc2n1CCCCC2	-29.2%[46.1 µM]	-14.1%	-26.6%	11.0%[46.1 µM]	-79.5*	-12.5%
CN(C)c1ccc(-c2nc(-c3cccs3)c(-c3cccs3)[nH]2)cc1	3.6%[46.1 µM]	-26.2%	-22.2%	?	-0.8	-2.0%
CCOC(=O)[C@]12Cc3ccccc3[C@H]1N(Cc1ccccc1)C(=O)c1cc(OC)ccc12	nt	-5.0%	?	nt	12.4	11.6%
Cn1c(=O)c2c(nc(N/N=C/c3ccncc3)n2Cc2ccccc2)n(C)c1=O	-25.8%	-19.9%	?	-24.5%	45.5	-12.6%
O=C(c1cc(Br)c(Br)s1)N1CCN(c2ccccn2)CC1	?	-15.2%	-24.3%	0.5%	-8.6	-14.0%
Cc1cc(-c2nnc3n2N=C(c2ccccc2)CS3)n[nH]1	0.0%[14.2 µM]	-19.2%	-5.8%	-16.8%	-17.8	-11.6%
CCCC1O[C@@H]2C[C@H]3[C@@H]4CCC5=CC(=O)C=C[C@]5(C)C4[C@@H](O)C[C@]3(C)[C@]2(C(=O)CO)O1 (stereo partly specified)	3.16µM*	nt	nt	nt	nt	nt
COCC(=O)n1nc(NCc2ccc(OC)cc2)nc1NCc1ccc(OC)cc1	?	-13.2%	-12.6%	5.9%	9.9	-20.1%
Cn1nc(C(F)(F)F)c(/C=N/OC(=O)c2ccccc2)c1Sc1ccc(Cl)cc1	?	-22.8%	?	?	-63.4*	nt
Cc1ccc(C(=O)N2C(=O)C(c3ccccc3)Oc3ccccc32)cc1 (stereo unspecified)	7.94µM*	?	7.2%	?	-31.6	?
O=C(c1c[nH]c(C(=O)C(Cl)(Cl)Cl)c1)c1c(F)cccc1F	8.5%[46.1 µM]	-11.8%	0.0%	-16.0%[46.1 µM]	-79.5*	-9.5%
OC(c1ccccc1)C(O)c1ccccc1 (stereo unspecified)	nt	nt	-11.4%	nt	25.6	nt
CC1=CC(C)[C@H](/C=N/n2c(=O)[nH]c3c([nH]c4ccc(Br)cc43)c2=O)C(C)C1 (stereo partly specified)	-25.1%	3.4%	-27.6%	?	-74.2*	i
O=C(CCl)NCCN1C(=O)S/C(=C\c2cccnc2)C1=O	?	?	-27.0%	?	-77.0*	?
Cc1nc2ccccc2nc1C	nt	-7.2%	nt	nt	nt	13.2%
CCC(O)CNC(=O)c1cnn(-c2nccc(-c3cc(C)sc3C)n2)c1C1CC1 (stereo unspecified)	nt	-11.7%	36.1%	nt	nt	-24.7%
FC(F)(F)c1cccc(CN2CCC(c3cc(-c4cccs4)n[nH]3)CC2)c1	?	?	-12.7%	?	-78.7*	?
O=C(NCC1Cc2cc(F)cc(-c3cccnc3)c2O1)c1cnn(-c2ccccc2)c1 (stereo unspecified)	nt	17.0%	-2.3%	nt	nt	17.4%
CCn1c(C(=O)NCc2ccccc2C)cc2oc3ccccc3c21	?	16.6%	-5.7%	nt	-82.4*	?
COc1c2occc2c(OC(C)=O)c2c(=O)cc(C)oc12	16.4%	-13.3%	-22.3%	-0.9%	-66.7*	-1.9%
SMILES	MARV entry inh	Vaccinia Venus	FMDV antiviral	LASV entry inh	HCMV inh	Vaccinia mCherry
O=[N+]([O-])c1ccc(Nc2ccccc2O)c2nonc12	nt	nt	-29.4%	nt	-60.6*	nt
O=C(CCS(=O)(=O)c1ccccc1)Nc1ccc(-c2nc3ccccc3s2)cc1	14.1µM*	-5.3%	16.4%	?	-20.7	-16.9%
COc1ccc(-n2cccc2/C=C2/NC(=O)N(c3cccc(Cl)c3)C2=O)cc1	10.0%	-12.4%	5.2%	6.0%	40.8	-22.9%
COC(=O)/C=C/C(=O)Nc1cccc(C(F)(F)F)c1	?	?	0.0%	-10.0%	-74.1*	?
Cn1c(-c2cccc(F)c2)nc2c1c(=O)[nH]c(=O)n2Cc1ccccc1	-0.3%[46.1 µM]	-11.7%	1.5%	8.91µM*	30.8	?
OC1(c2ccc(OC(F)F)cc2)CSC(=Nc2cccnc2)N1C1CC1 (stereo unspecified)	3.55µM*	?	?	?	-30.4	-17.8%
Cc1ccc(N2CCn3c2nc2c3c(=O)n(CCc3ccccc3)c(=O)n2C)cc1C	nt	-2.0%	-5.4%	-19.3%[46.1 µM]	-18.8	-5.8%
CCC1(C2CCN(Cc3c(C)[nH]c4ccccc34)CC2)NC(=O)N(Cc2ccc3c(c2)OCO3)C1=O (stereo unspecified)	nt	-4.2%	-3.6%	nt	nt	-4.2%
Cc1ccc(CNC(=O)CCCn2nc(C)c3c(C)n(-c4ccccc4)nc3c2=O)cc1	nt	-9.9%	7.08µM*!	19.8%[46.1 µM]	?	-25.2%
O=[N+]([O-])c1cc(Cl)cc2c1nc(NCCO)c1ccccc12	?	?	-7.2%	-9.1%[46.1 µM]	-94.9*	0.891µM*
CCOC(=O)c1cc(S(=O)(=O)N(C)Cc2ccccc2)cn1C	?	-10.0%	-3.5%	12.6µM*	15.6	i
O=C(COc1ccc([N+](=O)[O-])cc1)N1CCC(c2nc3ccccc3s2)CC1	?	-26.4%	?	-0.5%[46.1 µM]	-61.1*	-22.8%
O=C(CF)NC(NC(=S)Nc1ccccc1O)C(Cl)(Cl)Cl (stereo unspecified)	nt	nt	13.9%	nt	-65.5*	nt
COc1nc(C#N)nc(N2CCCCC2)n1	nt	-3.0%	nt	nt	nt	4.2%
O=C1CC(c2ccccc2)Sc2nc3ccccc3n21 (stereo unspecified)	?	-6.1%	-2.8%	-25.7%	-3.7	-7.0%
CCC(Sc1nnc(C)n2c1cc1sccc12)C(=O)Nc1ccccc1F (stereo unspecified)	nt	-4.1%	-26.8%	-9.6%[46.1 µM]	-64.3*	-14.5%
CCN1CCN(c2ncnc3ccc(Br)cc23)CC1	-20.8%	-8.4%	-29.5%	-1.8%	-66.6*	-0.5%
O=[N+]([O-])c1cc(CN2CCCC2)c2cccnc2c1O	-8.6%	-7.6%	-1.4%	-1.5%	nt	-15.6%
COc1ccc(CCC(=O)NC2CCCN(Cc3ccc(Cl)cc3)C2)cc1OC (stereo unspecified)	nt	nt	-13.3%	nt	-28.8	nt
CC(C)[C@@H]1Cc2c(C#N)c(N)sc(=S)c2CO1	0.9%	nt	nt	nt	nt	nt
